Assay in all cases: NCI-60 one-dose screen, 48 h (100 = growth as untreated, 0 = no growth, -100 = all killed)
What all share (details): 10 µM unless noted

The test system of test [1] is T-47D breast.
For test [2], the system named is BT-549 breast.
For test [3], the system named is MDA-MB-435 melanoma.
Test [4] concerns SW-620 colon.
Test [5] relates to MCF7 breast.
Test [6] has as its system HCC-2998 colon.
In test [7] the test system is KM12 colon.
The test system of test [8] is MDA-MB-468 breast.
For test [9], the system named is HCT-116 colon.

About 83,000 compounds went through this panel and 20% of them were active in at least one assay; those are over-represented in the sample as a whole.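 How to read the values: 0–100, growth inhibition (40 = 60% inhibited); 0, no net growth; -100 to 0, cell death (-40 = 40% of starting cells died; -100 = all dead).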 Values without a mark were called inactive. Activity calls are given as the source filed them. The calls were made as follows: active = growth percent below 10; inactive = the rest.

As to `Cc1ccc2c(c1)nc(-c1ccccc1)n2CC(=O)N=Nc1c(O)[nH]c2ccc(Cl)cc12`, the growth in [1] is -79.4% (active); in test [2], -72% (active); in test [3], -14.2% (active); in [4] it was 0.844% (active); in test [5], -64% (active); in test [6] it was -71.3% (active). The growth in test [7] was -56.2% (active); in test [8] it was -70.2% (active).

Take `COc1ccc2[nH]c(=O)c(CSc3ccccc3Nc3nccc(-c4ccc(Cl)cc4)n3)cc2c1`: the growth was 38% in test [1]; 31.6% in test [2]; 28.3% in test [3]; 50.3% in test [4]; 7.48% (active) in [5]; 37.6% in test [6]. Further, the growth is 31.9% in test [7] and 17.3% in test [8].

Regarding `O=C(N/N=C/c1c[nH]c2ccccc12)Nc1ccccc1Cl`, the growth in test [1] was 44.9%; in test [2], 1.24% (active); in test [3] it was 2.02% (active); in test [4], 26.1%; in test [5], 1.71% (active); in [9] it was -12.7% (active). In addition, the growth in test [7] is -44.2% (active); in test [8] it was -21.3% (active).

In the case of `CN1C(=O)C(O)(CC(=O)c2cc3ccccc3oc2=O)c2ccccc21` (stereo not given), the growth in test [1] is 103%; in [2] it was 105%; in test [3], 110%; in test [4], 101%; in test [5], 67.1%; in test [9] it was 92.7%. Besides, the growth was 96.9% in test [7] and 82.6% in test [8].

Regarding `COc1ccc(CCC2NCCc3c(Br)c4c(c(OC)c32)OCO4)cc1` (stereo not given), the growth in test [1] is 31.2%; in [2], -19% (active); in [3], -64.5% (active); in [4], 2.69% (active); in test [5], 3.82% (active); in test [6], -23.2% (active). Besides, the growth was 3.9% (active) in test [7] and -18.1% (active) in test [8].

These data come from PubChem BioAssay (NCI).
